Results filed as inconclusive are left out. A call without a number means that no potency is given here. Activity calls are given as the source filed them. Calls come from the whole dose curve; as a rule, active = well fitted curve in the direction sought with a large enough effect in the repeat runs; inconclusive = weak or mixed curves; inactive = no such curve, though single readings can be large; an effect the other way counts as inactive or inconclusive.
Experiments:
[1] = target: Cytochrome P450 2C19 (Homo sapiens) (UniProt P33261); assay: Cytochrome P450 Family 2 Subfamily C Member 19 (CYP2C19) small molecule antagonists: luciferase reporter qHTS assay (AID 1671197); note: nearly all actives have a fitted effect of over 65% in size; note: potency is the fitted concentration of half-maximal effect
Procedure, shortened: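 CYP2C19 P450-Glo, 1536-well qHTS. Cpd + enzyme/proluciferin substrate 10 min RT; + NADPH regen, 37C 1 h; stop with luciferin detection reagent, 20 min RT, luminescence (RLU). Pos ctrl ketoconazole.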

[2] = target: Cytochrome P450 2C9 (Homo sapiens) (UniProt P11712); assay: Cytochrome P450 Family 2 Subfamily C Member 9 (CYP2C9) small molecule antagonists: luciferase reporter qHTS assay (AID 1671198); note: nearly all actives have a fitted effect of over 50% in size; note: potency is the fitted concentration of half-maximal effect
Procedure, shortened: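 CYP2C9 activity was measured with a P450-Glo proluciferin substrate. Enzyme–substrate mix was held with compound for 10 min at room temperature, then NADPH regeneration solution was added for 1 h at 37C. Luciferin product was read as luminescence.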

[3] = target: Voltage-gated inwardly rectifying potassium channel KCNH2 (Homo sapiens) (UniProt Q12809); assay: Human Ether-a-go-go-Related Gene (hERG) channel small molecule antagonists: fluorescence cell-based qHTS assay (AID 1671200);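 note: hERG-expressing U2OS cells given a thallium stimulus after FluxOR II dye loading; series mostly up to about 77 µM; nearly all actives have a fitted effect of over 50% in size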
Procedure, shortened: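 Thallium served as the potassium surrogate; its influx into dye-loaded U2OS cells carrying the channel was measured by fluorescence over 2 min.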

[4] = target: Cytochrome P450 3A4 (Homo sapiens) (UniProt P08684); assay: Cytochrome P450 Family 3 Subfamily A Member 4 (CYP3A4) small molecule antagonists: luciferase reporter qHTS assay (AID 1671201); note: nearly all actives have a fitted effect of over 50% in size; note: potency is the fitted concentration of half-maximal effect
Procedure, shortened: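 Relative luminescence units after 20 min with luciferin detection reagent served as read-out. Beforehand, CYP3A4 turned over a proluciferin substrate for 1 h at room temperature with NADPH regeneration, following 10 min compound preincubation.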

[5] = target: Cytochrome P450 1A2 (Homo sapiens) (UniProt P05177); assay: Cytochrome P450 Family 1 Subfamily A Member 2 (CYP1A2) small molecule antagonists: luciferase reporter qHTS assay (AID 1671199); note: nearly all actives have a fitted effect of over 50% in size; note: potency is the fitted concentration of half-maximal effect
Procedure, shortened: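 Luminescence from luciferin formed by CYP1A2 from a proluciferin substrate, read 20 min after detection reagent. Compound was pre-incubated 10 min with enzyme-substrate, and reaction started with NADPH regeneration solution for 1 h at room temperature; furafylline control.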

Chain of Voltage-gated inwardly rectifying potassium channel KCNH2 (Homo sapiens) (Q12809 whole entry, looked up): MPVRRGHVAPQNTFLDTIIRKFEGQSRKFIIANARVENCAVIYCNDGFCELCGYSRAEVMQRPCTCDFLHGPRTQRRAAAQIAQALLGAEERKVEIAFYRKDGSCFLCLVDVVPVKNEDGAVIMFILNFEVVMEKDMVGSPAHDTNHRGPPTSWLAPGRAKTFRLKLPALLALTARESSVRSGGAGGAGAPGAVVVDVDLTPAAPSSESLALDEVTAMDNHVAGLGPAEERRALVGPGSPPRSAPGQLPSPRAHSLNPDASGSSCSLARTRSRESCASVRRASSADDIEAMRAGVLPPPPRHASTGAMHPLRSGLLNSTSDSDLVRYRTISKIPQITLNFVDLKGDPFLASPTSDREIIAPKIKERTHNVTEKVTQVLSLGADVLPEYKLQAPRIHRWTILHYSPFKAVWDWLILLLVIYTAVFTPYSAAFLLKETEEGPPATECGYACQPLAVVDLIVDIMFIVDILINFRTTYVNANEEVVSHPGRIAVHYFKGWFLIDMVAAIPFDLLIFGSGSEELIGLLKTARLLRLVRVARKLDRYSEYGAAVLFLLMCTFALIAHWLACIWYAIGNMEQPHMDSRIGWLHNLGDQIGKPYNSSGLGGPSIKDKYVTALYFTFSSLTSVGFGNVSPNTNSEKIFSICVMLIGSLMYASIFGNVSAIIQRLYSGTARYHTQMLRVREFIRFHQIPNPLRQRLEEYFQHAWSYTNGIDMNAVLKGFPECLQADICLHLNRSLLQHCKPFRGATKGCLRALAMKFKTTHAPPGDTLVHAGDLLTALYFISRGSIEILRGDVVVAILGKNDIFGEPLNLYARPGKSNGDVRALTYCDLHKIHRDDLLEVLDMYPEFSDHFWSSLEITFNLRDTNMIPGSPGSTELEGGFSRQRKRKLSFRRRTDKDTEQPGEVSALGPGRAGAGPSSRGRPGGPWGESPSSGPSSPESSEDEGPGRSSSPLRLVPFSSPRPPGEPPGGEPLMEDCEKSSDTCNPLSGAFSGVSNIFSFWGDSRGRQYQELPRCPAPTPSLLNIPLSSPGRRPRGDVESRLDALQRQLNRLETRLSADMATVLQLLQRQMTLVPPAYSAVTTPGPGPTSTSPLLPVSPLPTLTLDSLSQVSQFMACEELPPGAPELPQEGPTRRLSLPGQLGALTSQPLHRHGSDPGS
Chain of Cytochrome P450 3A4 (Homo sapiens) (P08684 whole entry, looked up): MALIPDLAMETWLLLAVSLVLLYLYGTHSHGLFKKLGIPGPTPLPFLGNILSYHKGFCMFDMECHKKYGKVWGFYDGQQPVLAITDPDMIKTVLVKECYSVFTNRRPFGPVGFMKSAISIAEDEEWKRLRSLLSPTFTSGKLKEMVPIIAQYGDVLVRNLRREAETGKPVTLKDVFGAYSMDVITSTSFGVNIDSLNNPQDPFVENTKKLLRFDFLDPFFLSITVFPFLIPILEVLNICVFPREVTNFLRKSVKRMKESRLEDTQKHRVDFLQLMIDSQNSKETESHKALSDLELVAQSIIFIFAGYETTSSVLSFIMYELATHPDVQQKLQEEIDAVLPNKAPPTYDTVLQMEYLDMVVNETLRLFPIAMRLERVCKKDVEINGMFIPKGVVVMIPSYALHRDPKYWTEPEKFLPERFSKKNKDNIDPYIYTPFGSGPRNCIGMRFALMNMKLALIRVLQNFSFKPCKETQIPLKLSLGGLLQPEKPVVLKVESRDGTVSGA
Chain of Cytochrome P450 1A2 (Homo sapiens) (P05177 whole entry, looked up): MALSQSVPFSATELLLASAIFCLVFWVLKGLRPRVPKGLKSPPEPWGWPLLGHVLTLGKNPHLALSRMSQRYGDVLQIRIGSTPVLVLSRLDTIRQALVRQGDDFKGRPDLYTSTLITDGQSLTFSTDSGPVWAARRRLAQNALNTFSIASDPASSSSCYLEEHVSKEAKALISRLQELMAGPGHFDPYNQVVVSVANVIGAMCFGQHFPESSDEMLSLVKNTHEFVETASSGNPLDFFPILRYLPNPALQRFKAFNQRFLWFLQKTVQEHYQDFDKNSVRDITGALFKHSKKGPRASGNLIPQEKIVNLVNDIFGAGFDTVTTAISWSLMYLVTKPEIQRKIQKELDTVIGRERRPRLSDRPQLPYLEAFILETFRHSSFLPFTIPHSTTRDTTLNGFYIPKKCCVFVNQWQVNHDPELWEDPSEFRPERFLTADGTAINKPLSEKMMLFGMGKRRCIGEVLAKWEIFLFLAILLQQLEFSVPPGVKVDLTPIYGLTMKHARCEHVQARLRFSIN
Chain of Cytochrome P450 2C9 (Homo sapiens) (P11712 whole entry, looked up): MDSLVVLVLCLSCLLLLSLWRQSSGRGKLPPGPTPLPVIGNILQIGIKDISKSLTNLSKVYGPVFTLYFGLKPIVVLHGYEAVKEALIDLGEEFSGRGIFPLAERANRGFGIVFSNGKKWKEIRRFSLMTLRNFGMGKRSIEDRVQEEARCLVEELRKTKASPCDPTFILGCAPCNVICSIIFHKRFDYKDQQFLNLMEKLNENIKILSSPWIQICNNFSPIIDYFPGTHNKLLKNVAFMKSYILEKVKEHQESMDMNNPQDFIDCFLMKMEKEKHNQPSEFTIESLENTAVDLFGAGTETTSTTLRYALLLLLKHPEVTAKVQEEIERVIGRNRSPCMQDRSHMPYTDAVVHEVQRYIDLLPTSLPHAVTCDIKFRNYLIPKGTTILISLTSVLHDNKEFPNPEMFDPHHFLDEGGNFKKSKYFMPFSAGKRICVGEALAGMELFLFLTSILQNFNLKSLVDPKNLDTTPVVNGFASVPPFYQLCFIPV
Chain of Cytochrome P450 2C19 (Homo sapiens) (P33261 whole entry, looked up): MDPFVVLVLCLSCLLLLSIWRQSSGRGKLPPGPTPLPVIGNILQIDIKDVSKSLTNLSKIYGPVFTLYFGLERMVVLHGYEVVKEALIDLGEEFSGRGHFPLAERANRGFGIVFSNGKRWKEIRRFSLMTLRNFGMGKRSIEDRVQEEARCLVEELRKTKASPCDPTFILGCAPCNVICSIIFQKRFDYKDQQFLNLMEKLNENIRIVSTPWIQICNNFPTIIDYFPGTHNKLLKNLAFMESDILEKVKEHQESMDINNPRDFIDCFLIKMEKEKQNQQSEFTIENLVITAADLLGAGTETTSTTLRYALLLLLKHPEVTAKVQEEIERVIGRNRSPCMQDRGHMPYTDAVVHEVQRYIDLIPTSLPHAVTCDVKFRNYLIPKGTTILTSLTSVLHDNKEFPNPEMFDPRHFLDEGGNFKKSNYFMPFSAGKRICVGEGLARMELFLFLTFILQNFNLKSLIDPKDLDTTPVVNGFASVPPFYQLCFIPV

| Structure (SMILES) | Potency [1] | Potency [2] | Potency [3] | Potency [4] | Potency [5] |
| --- | --- | --- | --- | --- | --- |
| CC(C)NCC(O)c1cc(O)cc(O)c1 (stereo not drawn) | inactive | inactive | inactive | inactive |  |
| CC(C)c1ccccc1C(C)C | 39.9 µM (active) | 39.9 µM (active) | inactive | 22.5 µM (active) | 35.6 µM (active) |
| Nc1nc(N)c2nc(CNc3ccc(C(=O)N[C@@H](CCC(=O)O)C(=O)O)cc3)cnc2n1 | inactive | inactive | inactive | inactive | inactive |
| Cc1ccc(C)o1 | inactive | inactive | inactive | inactive | inactive |
| CC(O)C1CCCCC1 (stereo not drawn) | inactive | inactive | inactive | inactive | inactive |
| Cn1c(N)nc2nc[nH]c2c1=O | inactive | inactive | inactive |  |  |
| C1CCC2OC2C1 (stereo not drawn) | inactive | inactive | inactive | inactive |  |
| FC(F)(F)C(F)(F)C(F)(F)C(F)(F)C(F)(F)C(F)(F)CCI | inactive |  | inactive | inactive | inactive |
| O=C(/C=C/c1ccc(O)c(O)c1)O[C@@H]1C[C@](O)(C(=O)O)C[C@@H](O)[C@H]1O | 80.9 µM (active) | inactive | inactive | inactive |  |
| O=C(O)Cn1c(C(=O)Nc2nc(-c3ccccc3Cl)cs2)cc2ccccc21 | inactive |  | inactive | inactive | inactive |
| CC(C)(Oc1ccc(Cl)cc1)C(=O)OCCCOC(=O)C(C)(C)Oc1ccc(Cl)cc1 | 3.47 µM (active) | 5.49 µM (active) |  | inactive |  |
| CN1CCN(C2=Nc3ccccc3Sc3ccc(Cl)cc32)CC1 | 21.9 µM (active) |  |  |  | inactive |
